# Measured values published in article PMC4931317.
# Target: U3 small nucleolar RNA-associated protein 4 (UniProt Q06679)
# Assay: cross-link between two proteins
# Chain of U3 small nucleolar RNA-associated protein 4 (Q06679 whole entry): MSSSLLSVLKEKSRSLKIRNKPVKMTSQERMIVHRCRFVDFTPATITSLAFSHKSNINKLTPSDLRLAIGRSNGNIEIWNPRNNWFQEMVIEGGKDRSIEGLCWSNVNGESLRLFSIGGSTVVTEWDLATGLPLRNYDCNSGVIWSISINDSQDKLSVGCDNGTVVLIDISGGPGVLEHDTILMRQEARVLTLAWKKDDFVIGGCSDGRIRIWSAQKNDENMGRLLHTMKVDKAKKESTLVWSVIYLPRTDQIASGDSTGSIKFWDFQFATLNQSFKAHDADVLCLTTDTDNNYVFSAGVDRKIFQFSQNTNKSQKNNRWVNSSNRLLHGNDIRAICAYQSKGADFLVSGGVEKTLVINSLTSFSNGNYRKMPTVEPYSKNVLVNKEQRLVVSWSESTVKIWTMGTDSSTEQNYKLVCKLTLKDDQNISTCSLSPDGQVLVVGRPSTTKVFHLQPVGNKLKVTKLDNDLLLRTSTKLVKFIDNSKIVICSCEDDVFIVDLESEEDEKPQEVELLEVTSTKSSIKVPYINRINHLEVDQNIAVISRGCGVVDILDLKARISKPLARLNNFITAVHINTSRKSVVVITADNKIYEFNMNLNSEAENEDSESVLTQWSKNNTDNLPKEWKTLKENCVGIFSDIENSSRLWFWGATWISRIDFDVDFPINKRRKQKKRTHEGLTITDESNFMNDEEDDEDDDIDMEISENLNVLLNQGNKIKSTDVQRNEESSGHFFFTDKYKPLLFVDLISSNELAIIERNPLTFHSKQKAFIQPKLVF
substance,measurement,value
"U3 small nucleolar RNA-associated protein 8, P53276",listed as a hit,yes
